The campaign covered roughly 270,000 compounds. About 5,800 (2.1%) were called active. Roughly 16% stayed inconclusive and do not appear here. Calls come from the whole dose curve; as a rule, active = well fitted inhibition curve with a large enough effect; inconclusive = small, poorly fitted or top-dose-only effect; inactive = flat fitted curve, though single readings scatter. Only a selection was taken, and actives are over-represented in it overall.
molecular target: Microtubule-associated protein tau (Homo sapiens) (UniProt P10636); test: qHTS for Inhibitors of Tau Fibril Formation, Thioflavin T Binding; conditions: recombinant tau K18 P301L (four-repeat tau fragment), heparin-induced fibrillization, ThT fluorescence; series mostly up to 57.4 µM; activity, negative = inhibition: at the top concentration; note: nearly all actives have a fitted effect of over 55% in size
Sequence (P10636 561-689 P618L limits assumed): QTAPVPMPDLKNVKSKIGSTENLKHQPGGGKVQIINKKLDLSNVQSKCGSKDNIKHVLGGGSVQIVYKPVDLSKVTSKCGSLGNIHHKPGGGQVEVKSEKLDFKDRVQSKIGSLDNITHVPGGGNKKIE
Text: NIH Molecular Libraries Probe Production Network [MLPCN]
NIH Chemical Genomics Center [NCGC]
Assay Provider: Carlo Ballatore, University of Pennsylvania
The microtubule-associated protein tau is an abundant protein in the axons of neurons that stabilizes microtubules. With its ability to modulate microtubule dynamics, tau contributes directly or indirectly, to key structural and regulatory cellular functions. Particularly important is the influence tau exerts on axonal transport, which allows signaling molecules, trophic factors and other essential cellular constituents to travel along the axons. Under pathological conditions, tau becomes sequestered into insoluble aggregates called neurofibrillary tangles. This phenomenon is believed to have pathological consequences by promoting axonal transport deficits that ultimately lead to synaptic dysfunction and neuronal loss. To identify inhibitors of tau aggregation, a heparin-induced tau fibril formation assay was used that employed a recombinantly expressed fragment of tau, K18 (Q242-E372), bearing a P301L mutation (Gustke et al. 1994; Hong et al. 1998). This assay monitors tau fibrillization by Thioflavin T (ThT) fluorescence.
Gustke, N., B. Trinczek, et al. (1994). "Domains of tau protein and interactions with microtubules." Biochemistry 33(32): 9511-22.
Hong, M., V. Zhukareva, et al. (1998).
Li, W. and V. M. Lee (2006).
von Bergen, M., S. Barghorn, et al. (2001). "Mutations of tau protein in frontotemporal dementia promote aggregation of paired helical filaments by enhancing local beta-structure." J Biol Chem 276(51): 48165-74.
NCGC Assay Protocol Summary:
For screening, 2 uL/well human K18 P301L (15 uM unlabeled and 0.24 uM Alexa 594-labeled tau, final concentrations) in reagent buffer (100 mM sodium acetate pH 7) was dispensed into black solid 1536-well plates (Grenier) using a solenoid-based dispenser. Following transfer of 23 nL compound or DMSO vehicle by a pin tool, 2 uL/well heparin (20 uM final concentration) in reagent buffer was added and the plate centrifuged 15 s at 1000 RPM. Plates were incubated 6 hr at 37 C and then 1 uL/well ThT (30 uM final concentration) was added. After a 1 hr ambient incubation, the plates were read by an Envision (Perkin Elmer) to monitor ThT fluorescence (450/8 nm excitation and 510/23 nm emission).
Keywords: NIH Roadmap, MLPCN, MLI, MLSMR, NCGC, qHTS, tau, tauopathies, Alzheimer's disease, fibril, neurodegeneration, aggregation
% is set by controls: 0 for no effect and ±100 for the full control effect; potency is the fitted concentration of half-maximal effect.

activity, negative = inhibition, inactive:
CCOc1cccc(CC(=O)N2CCc3c([nH]c4ccccc34)C2c2ccc(OC)cc2)c1OCC (stereo not given) -12.2%
COc1cc(C(=O)NCCS(=O)(=O)N2CCN(c3ccccc3)CC2)cc(OC)c1OC 3.32%
Cc1noc(C)c1/C=N/Nc1ccc2ccccc2n1 -14.4%
CN1/C(=C\C(=O)c2cccnc2Cl)C(C)(C)c2ccccc21 -12.7%
Cc1cccc(N2CCN(S(=O)(=O)c3ccc4[nH]c5c(c4c3)CCCCC5)CC2)c1C 9.87%
CC(Nc1ccc(-c2nc(-c3ccco3)no2)cc1[N+](=O)[O-])c1ccccc1 (stereo not given) -14.2%
O=C(Nc1cccc2ncccc12)C(Cl)(Cl)Cl 8.69%
CCOC(=O)CSC1=Nc2ccccc2C2=NC(CCC(=O)NCc3ccc(F)cc3)C(=O)N12 (stereo not given) 3.95%
COC(=O)CC1=NN(c2ccccc2)C(=O)C1 -12.9%
Cc1ccc(Cl)cc1NC(=O)Cc1ccc(-n2c(C)nc3cccnc32)cc1 -0.615%
Cc1cccc(-n2c(C)cc(/C=N\NC(=O)c3cccs3)c2C)c1 7.12%
Cc1ccc2nc(SCc3nnc(-c4ccccc4[N+](=O)[O-])o3)c(C#N)cc2c1 -1.14%
COC(=O)c1scc(-c2ccc(C)cc2)c1S(=O)(=O)Nc1cc(Cl)c(OC)cc1OC -2.57%
Cc1cccc(-n2c(=O)c3c(c4cc(C)ccc4n3C)n(CC(=O)Nc3ccccc3Cl)c2=O)c1 7.44%
O=C(CNC(=O)C(c1ccccc1)c1ccccc1)N/N=C\c1ccc2c(c1)OCO2 3.78%
Cc1cc(NC(=O)c2ccc(-c3ccc(Cl)cc3)o2)cc(-c2nc3ncccc3o2)c1O -20%
CN(C)c1ccc(-n2cccc2/C=C2/SC(=Nc3ccc(F)cc3)NC2=O)cc1 -15.4%
Cc1noc(/C=C/N(C)C)c1S(=O)(=O)N1CCCC(C(=O)Nc2cccc(F)c2)C1 (stereo not given) -18.5%
CCOc1ccc(NC(=O)C2CCN(S(=O)(=O)c3cc(-c4noc(C)n4)ccc3C)CC2)cc1 -3.68%
Cc1[nH]n(-c2ccc(Cl)cc2)c(=O)c1/C=N/n1c(C)nc2ccccc2c1=O -19.5%
COCCN(CCOC)C(=S)Nc1ccccc1Cl 1.33%
CCOc1ccc(NC(=O)Cn2c(=O)n(CCCC(=O)NCc3ccc4c(c3)OCO4)c(=O)c3ccccc32)cc1 4.7%
CCOc1ccccc1CNC(=O)c1ccc2c(c1)nc1n2CCC(C)C1 (stereo not given) -0.504%
Cc1ccc(CNC(=O)CCC(=O)N2Cc3ccccc3Oc3ncccc32)cc1 10.7%
CCOC(=O)c1c(NC(=O)/C(C#N)=C/c2ccccc2)sc2c1CCC2 -11.2%
COCCNC(=O)CSc1c(C)cnc2c1c(=O)n(C)c(=O)n2C -7.06%
Cc1ccc(C(=O)Cn2cc([N+](=O)[O-])nc2C)cc1 -1.76%
CCOC(=O)c1[nH]c(C)c(CCC(=O)NCc2ccccc2C)c1C 4.91%
O=C(NCc1ccco1)C1CCCN(S(=O)(=O)c2ccccc2)C1 (stereo not given) 9.5%
Fc1ccc(/C=N/Nc2nc(-c3cccnc3)nc3ccccc23)cc1 -19.8%
COc1ccccc1CSc1nc2ccccc2[nH]1 -17.4%
Cc1ccc(-c2cc(C(=O)N/N=C/C=C/c3ccco3)c3ccccc3n2)cc1C -8.53%
CCOc1ccc(NC(=O)CCC(=O)N2CC(C)Oc3ccc(C)cc32)cc1 (stereo not given) -0.975%
CCCS(=O)(=O)N1CCC(n2c(C(F)(F)F)nc3cccnc32)CC1 -15.8%
CC/C(O)=N\S(=O)(=O)c1ccc(N=NN(C)C)cc1 -16.6%
CCOc1ccc(NC(=O)C(=O)NCCc2csc3nc(-c4ccccc4F)nn23)cc1 -9.2%
CNC(=O)c1ccc(-c2nc(CN3CCc4ccccc43)c(C)o2)cc1 -12.5%
COc1ccccc1CNC(=O)c1ccccc1NC(=O)c1nsc2ccccc12 3.65%
Cc1oc2c(c1C(=O)Nc1ccc(F)c(F)c1)C1=NCCN1C=N2 -10.3%
Nc1ccccc1Sc1ccc(C(F)(F)F)cc1[N+](=O)[O-] -12.6%
Cc1ccc(C(=O)NC(=S)Nc2ccccc2C)cc1 1.33%
CCOC(=O)C1CCN(C(c2ccc(F)cc2)c2sc3nc(-c4ccco4)nn3c2O)CC1 (stereo not given) -6.53%

Potency, active:
C/C(=N\Nc1cccc(C(=O)O)c1)c1ccc2c(c1)Nc1ccccc1S2 5.01 µM
CN(C)c1ccc(/C=C/C(=O)c2ccc(O)cc2)cc1[N+](=O)[O-] 4.47 µM
Cc1nonc1NC(=O)CSc1nc2ccccc2cc1C#N 1.78 µM
COc1cc(/C=C(\C#N)c2nc3c(s2)CC(C)CC3)ccc1O (stereo not given) 12.6 µM
O=[N+]([O-])c1ccccc1Nc1ccc(O)cc1 22.4 µM
Cc1cc(C)c([N+](=O)[O-])cc1-c1ccc(/C=N/NC(=O)c2nonc2N)o1 5.01 µM
Cc1noc(/C=C/N(C)C)c1S(=O)(=O)N1CCCC(C(=O)NCc2ccco2)C1 (stereo not given) 28.2 µM
CN(C)N=Nc1ccc2nc[nH]c2c1 4.47 µM

— PubChem BioAssay AID1460 (National Center for Advancing Translational Sciences (NCATS), 2008)
